According to PubChem BioAssay (NCATS):
Results filed as inconclusive are left out. A number with no mark means an inactive call. Calls of active or inactive are those of the source. Calls come from the whole dose curve; as a rule, active = well fitted cell-killing curve with a large enough effect; inconclusive = small, poorly fitted or top-dose-only effect; inactive = no such curve, though single readings can be large or run the other way.
Potency is the fitted concentration of half-maximal effect.

Test: qHTS of pediatric cancer cell lines to identify multiple opportunities for drug repurposing: Primary screen for Rh41 cells (AID 1347108); note: nearly all actives have a fitted effect of over 70% in size;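 for activity change, negative = cytotoxic: luminescence drop marks cytotoxic hits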
Details: Rh41 rhabdomyosarcoma viability, CellTiter-Glo luminescence, 48 h; series mostly up to 46 µM; activity change, negative = cytotoxic: at the top concentration
Description: Drug repurposing or repositioning has been offered as a strategy for drug development in oncology programs. This approach has special potential for childhood cancers and other rare or orphan diseases, where the expected return on new drug development has been a disincentive to pharmaceuticals. […] In this project we exploit the poly-pharmacology of drugs to discover new indications via phenotypic screening of a panel of 19 well-characterized cell lines derived from solid tumors seen in children and adolescents. The goal is to identify approved drugs with previously unrecognized anticancer properties that has the potential to reveal new mechanisms and biological processes involved in carcinogenesis or drug resistance. We employed a titration-based paradigm (quantitative high-throughput screening or qHTS), where all compounds were tested at multiple concentrations for their effect on cell viability. Concentration-response curves (CRCs) were derived directly from the primary screen, and both potency and efficacy values were used to identify compounds with robust bioactivity profiles. We screened the NIH Chemical Genomics Center (NCGC) Pharmaceutical Collection (NPC) and Mechanism Interrogation Plate (MIPE) small molecule collections of approved and investigational compounds against these cell lines; and measured metabolically active cells after 48 hours of compound treatment as a proxy for cell viability. […] Assay Submitter: Nathalia J. Martinez, National Center for Advancing Translational Sciences, National Institutes of Health, Rockville, MD, USA; email: natalia.martinez@nih.gov Shen, M et al. Quantitative high-throughput phenotypic screening of pediatric cancer cell lines identifies multiple opportunities for drug repurposing. Oncotarget 2017 Dec 19;9(4):4758-4772. PMID 29435139.
The cells were obtained from University of North Carolina (UNC), Pediatric Preclinical Testing Program (PPT), and Coriell Institute (CI). qHTS cell viability assay: Cells were assayed in growth media at a density of 500-1,000 cells/well. Five microliters of cells were dispensed into 1,536-well, white, solid-bottom, TC-treated plates (Greiner Bio One) using a multidrop dispenser and incubated at 37 degrees C, 5% CO2, under a humidified atmosphere for 5 hours. Twenty-three nanoliters of compounds and controls (neutral control DMSO or positive control bortezomib at final concentration of 2.3 µM) were subsequently transferred by Kalypsys pintool. For primary screens, the MIPE collection was tested at 11-point dilutions (final concentrations range from 0.78 nM to 46 µM) and the NPC collection at 8-point dilutions (final concentrations range from 0.59 nM to 46 µM). Compounds tested in follow-up screens were assayed at 11-point dilutions. Cells were incubated for 48 hours, followed by addition of 3 µL of CellTiter-Glo (Promega). After a 15 min incubation at room temperature, samples were analyzed for luminescence intensity using a ViewLux High-throughput CCD imager equipped with clear filters.
For COc1c(OCCCN2CCOCC2)ccc2c3n(c(=NC(=O)c4cnc(N)nc4)nc12)CCN3, the Potency was 0.102 µM (active). In the case of C=CC(=O)Nc1cccc(Oc2nc(Nc3ccc(N4CCN(C)CC4)cc3)ncc2Cl)c1, the Potency is reported as 11.8 µM (active). With CCc1cc2c(cc1N1CCC(N3CCOCC3)CC1)C(C)(C)c1[nH]c3cc(C#N)ccc3c1C2=O the “activity change, negative = cytotoxic” value was -56.5%. For CC(C)(C)c1cc(NC(=O)Nc2ccc(-c3cn4c(n3)sc3cc(OCCN5CCOCC5)ccc34)cc2)no1, the “activity change, negative = cytotoxic” value was -23.8%. With CC(=O)Nc1nc(C)c(-c2ccc(Cl)c(S(=O)(=O)NCCO)c2)s1 the Potency was 6.62 µM (active). With CN(C)CC=CC(=O)Nc1cc2c(Nc3ccc(F)c(Cl)c3)ncnc2cc1O[C@H]1CCOC1 the Potency was 7.43 µM (active). For CC[C@@H]1C(=O)N(C)c2cnc(Nc3ccc(C(=O)NC4CCC(N5CCN(CC6CC6)CC5)CC4)cc3OC)nc2N1C(C)C (stereo not given in full), the Potency was 2.35 µM (active). For O=C(NCCCNc1nc(Nc2cccc(NC(=O)N3CCCC3)c2)ncc1I)c1cccs1, the Potency was 18.7 µM (active). For CNC(=O)c1cc(Oc2ccc(NC(=O)Nc3cc(C(C)(C)C)nn3-c3ccc4ncccc4c3)c(F)c2)ccn1, the Potency was 23.5 µM (active). In the case of CN(C)Cc1c(C(=O)NCCOc2ccc(C(=O)NO)cc2)oc2ccccc12, the Potency is reported as 1.48 µM (active). In the case of Clc1cccc(-c2nnnn2Cc2cccnc2)c1Cl, the “activity change, negative = cytotoxic” value is reported as 8.43%. With O=C(O)c1ccc2c(c1)nc(Nc1cccc(Cl)c1)c1ccncc12 the Potency was 14.8 µM (active). In the case of CC(C)(C)c1cnc(CSc2cnc(NC(=O)C3CCNCC3)s2)o1, the Potency is reported as 0.59 µM (active). With Cc1cc(Nc2cc(N3CCN(C)CC3)nc(C=Cc3ccccc3)n2)n[nH]1 the Potency was 10.8 µM (active). With O=C(C=Cc1cccnc1)NCCCCC1CCN(C(=O)c2ccccc2)CC1 the Potency was 0.118 µM (active). For Cc1c(Cn2c(C)nc3c(C(=O)O)cc(N4CCOCC4)cc32)cccc1C(F)(F)F, the Potency was 7.43 µM (active). With Nc1nccc(Oc2ccc(NC(=O)c3c[nH]cc(-c4ccc(F)cc4)c3=O)cc2F)c1Cl the Potency was 18.7 µM (active). For COc1cc2c(Oc3ccc4[nH]c(C)cc4c3F)ncnc2cc1OCCCN1CCCC1, the Potency was 18.7 µM (active). In the case of COc1c(N2C[C@@H]3CCCN[C@H]3C2)c(F)cc2c(=O)c(C(=O)O)cn(C3CC3)c12, the “activity change, negative = cytotoxic” value is reported as 19.9%. For Cc1[nH]c2ccccc2c1CCNCc1ccc(C=CC(=O)NO)cc1, the Potency was 0.235 µM (active). In the case of Cc1c(CN2CCN(S(C)(=O)=O)CC2)sc2c(N3CCOCC3)nc(-c3cnc(N)nc3)nc12, the Potency is reported as 0.148 µM (active). In the case of CC(C)[C@H](C(=O)Nc1ccc(C(=O)NO)cc1)c1ccccc1, the Potency is reported as 1.18 µM (active). With CCC[C@H](NC(=O)C(C#N)=Cc1cccc(Br)n1)c1ccccc1 the Potency was 14.8 µM (active). In the case of O=C(O)CO.[NH2-].[NH2-].[Pt+2], the “activity change, negative = cytotoxic” value is reported as 24.9%. For Nc1ccccc1NC(=O)c1ccc(CNC(=O)OCc2cccnc2)cc1, the Potency was 3.72 µM (active). For COc1cc(=C2C=c3ccccc3=N2)[nH]c1=Cc1[nH]c(C)cc1C, the Potency was 5.9 µM (active). For C1=CCOCc2cc(ccc2OCCN2CCCC2)Nc2nccc(n2)-c2cccc(c2)OCC1, the Potency was 5.9 µM (active). For O=C(O)CCCc1c[nH]c2ccccc12, the “activity change, negative = cytotoxic” value was 16.2%. With Nc1ccccc1NC(=O)c1ccc(CNc2nccc(-c3cccnc3)n2)cc1 the Potency was 1.18 µM (active). With CC(C)Nc1cc(C(F)(F)F)cc2nc(NC(=O)c3cccnc3)nn12 the “activity change, negative = cytotoxic” value was -8.72%. In the case of CC(NCc1ccc2c(c1)nc(NC(=O)c1ccc(-c3cn[nH]c3)s1)n2CC(C)(C)O)C(C)(C)C (stereo not given), the Potency is reported as 0.743 µM (active). For COc1cc(C(=O)N2CCC(N3CCN(C)CC3)CC2)ccc1Nc1ncc2c(n1)N(C)c1ccccc1C(=O)N2C, the Potency was 9.35 µM (active). With CC1(C)OC2=C(C(=O)c3ccccc3C2=O)[C@H](NCc2ccccc2)[C@H]1O the Potency was 7.43 µM (active). In the case of c1cc(-c2cnn3cc(-c4ccc(OCCN5CCCCC5)cc4)cnc23)ccn1, the Potency is reported as 9.35 µM (active). For O=C(Nc1cn[nH]c1-c1nc2ccc(CN3CCOCC3)cc2[nH]1)NC1CC1, the Potency was 4.69 µM (active). For CCN(CC)CCNC(=O)c1ccc2nc(-c3ccccc3)c(-c3ccc(CN4CCC(n5c(=O)[nH]c6ccccc65)CC4)cc3)nc2c1, the Potency was 10.5 µM (active). For CCOC(=O)C1=C(C)NC2=C(C(=O)CC(C)(C)C2)C1c1ccc(-c2ccccc2)cc1 (stereo not given), the Potency was 18.7 µM (active). With C=C1C(=CC=C2CCCC3(C)[C@@H]([C@H](C)C=CC=CC(O)(CC)CC)CC[C@@H]23)C[C@@H](O)C[C@@H]1O (stereo not given in full) the Potency was 18.7 µM (active). With O=C(Nc1cc(C(F)(F)F)cc(C(F)(F)F)c1)c1cc(Cl)ccc1O the Potency was 2.35 µM (active). With CN(C1CCc2c(c3ccccc3n2CC(=O)O)C1)S(=O)(=O)c1ccc(F)cc1 (stereo not given) the Potency was 3.72 µM (active).
